Assay results published in PubChem BioAssay AID1159580 (chemical genetic matrix, 2015).
Among all 5,500 compounds or so, about 2,000 (36%) were called active. Roughly 18% stayed inconclusive and do not appear here. No stated cut-off is given here; in the data, active means normalized growth mostly below about 0.91 (no sharp cut-off); inconclusive means no clear call, values can overlap the other calls; inactive means mostly above about 0.92. The list shows a part of the results.

Test: chemical genetic growth profiling, strain panel (AID 1159580);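 further: tested at 20 µM; growth read once vehicle control cultures reached saturation at 30 °C; 1 = growth at the plate median or of vehicle wells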
Details: growth OD

Measured: normalized growth

CCCCC(CC)CN=C(N)NC(N)=NCCCCCCN=C(N)NC(N)=NCC(CC)CCCC (centres undefined)
active: S. cerevisiae deletion strains, locus YKL009W, strain mrt4, stronger effect = lower value 0.0745 | S. cerevisiae deletion strains, locus YKL068W, stronger effect = lower value 0.0576 | S. cerevisiae deletion strains, locus YKL085W, strain MDH1 (second series), stronger effect = lower value 0.0564 | S. cerevisiae deletion strains, locus YKL085W, strain MDH1, stronger effect = lower value 0.0564 | S. cerevisiae deletion strains, locus YKL160W, strain elf1, stronger effect = lower value 0.0635 | S. cerevisiae deletion strains, locus YKL190W, strain CNB1, stronger effect = lower value 0.05 | S. cerevisiae deletion strains, locus YKR001C, strain vps1, stronger effect = lower value 0.0639 | S. cerevisiae deletion strains, locus YKR026C, strain gcn3, stronger effect = lower value 0.0659 | S. cerevisiae deletion strains, locus YKR091W, strain srl3, stronger effect = lower value 0.0594 | S. cerevisiae deletion strains, locus YLL001W, strain dnm1, stronger effect = lower value 0.0606 | S. cerevisiae deletion strains, locus YLL026W, stronger effect = lower value 0.0577 | S. cerevisiae deletion strains, locus YLL041C, strain sdh2, stronger effect = lower value 0.0581 | S. cerevisiae deletion strains, locus YLR027C, strain aat2, stronger effect = lower value 0.0557 | S. cerevisiae deletion strains, locus YLR039C, strain RIC1, stronger effect = lower value 0.0876 | S. cerevisiae deletion strains, locus YLR058C, strain SHM2, stronger effect = lower value 0.0571 | S. cerevisiae deletion strains, locus YLR102C, strain apc9, stronger effect = lower value 0.0596 | S. cerevisiae deletion strains, locus YLR113W, strain HOG1, stronger effect = lower value 0.113 | S. cerevisiae deletion strains, locus YLR221C, strain rsa3, stronger effect = lower value 0.0636 | S. cerevisiae deletion strains, locus YLR258W, strain gsy2, stronger effect = lower value 0.0577 | S. cerevisiae deletion strains, locus YLR262C, strain YPT6 (second series), stronger effect = lower value 0.0725 | S. cerevisiae deletion strains, locus YLR262C, strain YPT6, stronger effect = lower value 0.104 | S. cerevisiae deletion strains, locus YLR268W, strain sec22, stronger effect = lower value 0.0602 | S. cerevisiae deletion strains, locus YLR320W, strain mms22, stronger effect = lower value 0.0987 | S. cerevisiae deletion strains, locus YLR330W, strain CHS5, stronger effect = lower value 0.0561 | S. cerevisiae deletion strains, locus YLR342W, strain FKS1 (second series), stronger effect = lower value 0.0721 | S. cerevisiae deletion strains, locus YLR342W, strain FKS1, stronger effect = lower value 0.0635 | S. cerevisiae deletion strains, locus YLR357W, strain rsc2, stronger effect = lower value 0.127 | S. cerevisiae deletion strains, locus YLR370C, strain arc18, stronger effect = lower value 0.0632 | S. cerevisiae deletion strains, locus YLR371W, strain rom2, stronger effect = lower value 0.0612 | S. cerevisiae deletion strains, locus YLR384C, strain iki3, stronger effect = lower value 0.0589 | S. cerevisiae deletion strains, locus YLR418C, strain cdc73, stronger effect = lower value 0.0906 | S. cerevisiae deletion strains, locus YML016C, strain PPZ1, stronger effect = lower value 0.0539 | S. cerevisiae deletion strains, locus YML032C, strain rad52, stronger effect = lower value 0.0626 | S. cerevisiae deletion strains, locus YML120C, strain ndi1, stronger effect = lower value 0.0582 | S. cerevisiae deletion strains, locus YML124C, strain tub3, stronger effect = lower value 0.058 | S. cerevisiae deletion strains, locus YMR058W, strain fet3, stronger effect = lower value 0.0606 | S. cerevisiae deletion strains, locus YMR078C, strain ctf18, stronger effect = lower value 0.0695 | S. cerevisiae deletion strains, locus YMR125W, strain sto1, stronger effect = lower value 0.0772 | S. cerevisiae deletion strains, locus YMR129W, stronger effect = lower value 0.0584 | S. cerevisiae deletion strains, locus YMR205C, strain PFK2, stronger effect = lower value 0.0839 | S. cerevisiae deletion strains, locus YMR223W, strain ubp8, stronger effect = lower value 0.0589 | S. cerevisiae deletion strains, locus YMR231W, strain pep5, stronger effect = lower value 0.0657 | S. cerevisiae deletion strains, locus YMR263W, strain SAP30, stronger effect = lower value 0.0593 | S. cerevisiae deletion strains, locus YMR307W, strain GAS1, stronger effect = lower value 0.118 | S. cerevisiae deletion strains, locus YNL067W, strain RPL9B, stronger effect = lower value 0.051 | S. cerevisiae deletion strains, locus YNL071W, strain lat1, stronger effect = lower value 0.0619 | S. cerevisiae deletion strains, locus YNL128W, strain TEP1, stronger effect = lower value 0.0666 | S. cerevisiae deletion strains, locus YNL183C, strain NPR1, stronger effect = lower value -0.00134 | S. cerevisiae deletion strains, locus YNL209W, strain ssb2, stronger effect = lower value 0.0592 | S. cerevisiae deletion strains, locus YNL233W, strain BNI4, stronger effect = lower value 0.06 | S. cerevisiae deletion strains, locus YNL248C, strain rpa49, stronger effect = lower value 0.0743 | S. cerevisiae deletion strains, locus YNL250W, strain rad50, stronger effect = lower value 0.0631 | S. cerevisiae deletion strains, locus YNL271C, strain bni1, stronger effect = lower value 0.0667 | S. cerevisiae deletion strains, locus YNL298W, strain CLA4, stronger effect = lower value 0.0608 | S. cerevisiae deletion strains, locus YNL307C, strain MCK1, stronger effect = lower value 0.0671 | S. cerevisiae deletion strains, locus YNL322C, strain KRE1 (second series), stronger effect = lower value 0.0646 | S. cerevisiae deletion strains, locus YNL322C, strain KRE1, stronger effect = lower value 0.05 | S. cerevisiae deletion strains, locus YNR049C, strain mso1, stronger effect = lower value 0.058 | S. cerevisiae deletion strains, locus YNR052C, strain pop2, stronger effect = lower value 0.0629 | S. cerevisiae deletion strains, locus YOL006C, strain TOP1, stronger effect = lower value 0.124 | S. cerevisiae deletion strains, locus YOL012C, strain htz1 0.144 | S. cerevisiae deletion strains, locus YOL147C, strain pex11, stronger effect = lower value 0.058 | S. cerevisiae deletion strains, locus YOR001W, strain rrp6, stronger effect = lower value 0.0671 | S. cerevisiae deletion strains, locus YOR061W, strain CKA2, stronger effect = lower value 0.0521 | S. cerevisiae deletion strains, locus YOR069W, strain VPS5, stronger effect = lower value 0.0535 | S. cerevisiae deletion strains, locus YOR070C, strain gyp1, stronger effect = lower value 0.0584 | S. cerevisiae deletion strains, locus YOR080W, strain dia2, stronger effect = lower value 0.0635 | S. cerevisiae deletion strains, locus YOR083W, strain WHI5, stronger effect = lower value 0.0619 | S. cerevisiae deletion strains, locus YOR106W, strain vam3, stronger effect = lower value 0.0658 | S. cerevisiae deletion strains, locus YOR136W, strain idh2, stronger effect = lower value 0.0692 | S. cerevisiae deletion strains, locus YOR144C, strain elg1, stronger effect = lower value 0.0567 | S. cerevisiae deletion strains, locus YOR184W, strain ser1, stronger effect = lower value 0.0701 | S. cerevisiae deletion strains, locus YOR231W, strain MKK1, stronger effect = lower value 0.0983 | S. cerevisiae deletion strains, locus YOR265W, strain rbl2, stronger effect = lower value 0.0559 | S. cerevisiae deletion strains, locus YOR270C, strain vph1, stronger effect = lower value 0.0983 | S. cerevisiae deletion strains, locus YOR290C, strain snf2, stronger effect = lower value 0.0664 | S. cerevisiae deletion strains, locus YOR316C, strain cot1, stronger effect = lower value 0.0588 | S. cerevisiae deletion strains, locus YPL051W, strain arl3, stronger effect = lower value 0.0606 | S. cerevisiae deletion strains, locus YPL055C, strain LGE1, stronger effect = lower value 0.0672 | S. cerevisiae deletion strains, locus YPL078C, strain atp4, stronger effect = lower value 0.0617 | S. cerevisiae deletion strains, locus YPL106C, strain sse1, stronger effect = lower value 0.0996 | S. cerevisiae deletion strains, locus YPL240C, strain hsp82, stronger effect = lower value 0.0572 | S. cerevisiae deletion strains, locus YPL256C, strain CLN2, stronger effect = lower value 0.111 | S. cerevisiae deletion strains, locus YPR119W, strain clb2, stronger effect = lower value 0.0609 | S. cerevisiae deletion strains, locus YPR141C, strain kar3, stronger effect = lower value 0.0639 | S. cerevisiae deletion strains, locus YPR163C, strain tif3, stronger effect = lower value 0.0715 | S. cerevisiae deletion strains, locus YPR167C, strain met16, stronger effect = lower value 0.0622 | S. cerevisiae deletion strains, strain wtn01, stronger effect = lower value 0.0578 | S. cerevisiae strains, strain wild type, stronger effect = lower value 0.0505
